According to PubChem BioAssay AID485313 (National Center for Advancing Translational Sciences (NCATS), 2010):
In all, about 320,000 compounds went through this assay and about 7,600 (2.4%) were called active. About 3% were inconclusive and are not listed. Calls come from the whole dose curve; as a rule, active = well fitted activation curve with a large enough effect; inconclusive = small, poorly fitted or top-dose-only effect; inactive = no such curve, though single readings can be large or run the other way. For the sample, actives were picked, then their nearest neighbours and some compounds at random.

Experiment: qHTS Assay for NPC1 Promoter Activators; note: nearly all actives have a fitted effect of over 60% in size;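 for activation: reporter is driven by a mutant NPC1 promoter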
Settings: Huh7 NPC1 promoter luciferase reporter, 24 h; series mostly up to 9.22 µM
In short: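 NPC1 promoter–luciferase Huh7 cells; 24 h compound; luminescence.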
Potency is the fitted concentration of half-maximal effect.

Potency, active:
Cc1ccc(N/N=C2\COC(C)(C)CC2=O)cc1 2.82 µM
CC(C)(C)C(=O)Nc1ccc(-c2cn3cccnc3n2)cc1 3.16 µM
CCCC(=O)N1c2ccc(-c3csc(N)n3)cc2CC1C (configuration not stated) 2.82 µM
Cc1cccc(-c2noc(-c3ccc(F)cc3)n2)c1 0.1 µM
CCC(=O)Nc1ccc(-c2ccc(N3CCCCC3)nn2)cc1 2.24 µM
CCCCCCOC(=O)NCC(O)c1ccccc1 (configuration not stated) 3.98 µM
Cc1ccc(OCC(=O)Nc2ccc(-c3nnc(-c4ccco4)o3)cc2)cc1 2.82 µM
Cc1ccc(NC(=O)Nc2ccccc2)c(Br)c1 3.55 µM
O=C(Nc1cccc(F)c1)NC1CCCCCCC1 2.51 µM
CC1CN/C(=C\C(=O)c2ccc(Br)cc2)C(=O)N1 (configuration not stated) 0.891 µM
Cc1ccc(-n2c(C)cc(C(=O)CSc3nnc4ccccn34)c2C)cc1 0.891 µM
CSc1nc2ccc(NC(=O)c3c(F)cccc3F)cc2s1 2.51 µM
CC(=O)Nc1ccc(-c2nc3ccccc3o2)cc1 1.12 µM
Cc1nn(-c2ccc([N+](=O)[O-])cc2)c(N)c1-c1ccccc1 1.58 µM
CC(C)Nc1ccc(-n2nc3ccccc3[n+]2[O-])cc1 0.355 µM
CC(C)CNC(=O)c1cc(-c2ccc(Br)cc2)on1 3.16 µM
COC(=O)CNS(=O)(=O)c1ccc(Cc2ccc(S(=O)(=O)NCC(=O)OC)cc2)cc1 0.631 µM
O=C(Nc1cccnc1)c1noc2c1CCCCC2 2.51 µM

Potency, inactive:
CCN(CC)S(=O)(=O)c1ccc2[nH]c(=O)cc(C(=O)N(C)C3CCS(=O)(=O)C3)c2c1 (configuration not stated)
O=C(NNC(=O)c1cc(S(=O)(=O)N2CCCCC2)ccc1Cl)c1ccccc1O
O=C1C=C(c2cc(C(F)(F)F)cc(C(F)(F)F)c2)C[C@@H](c2ccc3c(c2)OCO3)C1
CN(C)CCCN(C(=O)c1ccc(S(=O)(=O)N2CCCCCC2)cc1)c1nc2ccc(Br)cc2s1
O=C(NCCCc1ccccc1)c1cc(COc2c(F)cccc2F)on1
COc1ccc(N(Cc2ccccc2)S(=O)(=O)c2cccc(C(=O)O)c2)cc1
Cc1cccc(C(=O)O)c1[N+](=O)[O-]
OCCN1CCN(C(=S)c2ccc(-c3ccccc3)cc2)CC1
COc1ccc(C2Nc3ccccc3C(=O)N2Cc2ccccc2)cc1Cn1nnc2ccccc21 (configuration not stated)
COc1cc(/C=N\Nc2ccc([N+](=O)[O-])cn2)ccc1OCC(=O)O
O=C(C(=O)N1CCc2ccccc2C1)N1CCc2ccccc2C1
O=C(c1ccccc1)N1CCN(C(=O)N2CCCCC2)CC1
CCN(c1ccccc1)S(=O)(=O)c1ccc(OCC(=O)N2CCCC2)cc1
O=C(O)CSc1ccc(S(=O)(=O)N2CCCC2)cn1
O=C(COC(=O)c1ccncc1)c1ccccc1
c1ccc2cc(CCCc3cc4ccccc4cn3)ncc2c1
CC(C#N)(NC(=O)CN1CCN(S(=O)(=O)c2cc(C(F)(F)F)ccc2Cl)CC1)C1CC1 (configuration not stated)
Cc1cc(C)cc(NC(=O)C(c2ccccc2)N2CCN(CC(=O)N3CCCC3)CC2)c1 (configuration not stated)
CCCC(NC(=O)c1ccco1)c1nc2ccccc2[nH]1 (configuration not stated)
COc1ccc([C@H]2CC(=O)C=C(c3ccc(OC(F)(F)F)cc3)C2)cc1OC
COc1ccc(OC)c(CN2CCN(C(=O)CNC(=O)c3cc(C)cc(C)c3)CC2)c1
O=C(Nc1cccc(-c2nc3ncccc3o2)c1)c1ccco1
O=C(NCCc1ccccc1)c1ccc2c(c1)N(Cc1ccccc1)CCS2
O=C(Cn1c2[n+](c3ccc(C(F)(F)F)cc31)CCCCC2)Nc1c(F)cccc1F
O=C(COC(=O)CCCN1C(=O)c2cccc3cccc(c23)C1=O)NC1CCS(=O)(=O)C1 (configuration not stated)
CCOC(=O)[C@@H]1[C@H]2COc3ccc(Br)cc3[C@H]2N2C(=O)N(c3ccc(Cl)cc3)C(=O)[C@@]12C
Cn1c2cc(B(O)O)sc2c2cnn(Cc3ccccc3F)c(=O)c21
Cc1ccc(S(=O)(=O)N2CCOCC2)cc1NC(=O)COC(=O)c1cnccn1
COc1ccc(COCC(O)CN2CCC(C(N)=O)CC2)cc1 (configuration not stated)
COc1ccc(CNC(=O)COC(=O)c2ccc(C)c(S(=O)(=O)N3CCOCC3)c2)cc1OC
Cn1c(NC(=O)c2ccc3c(c2)OCO3)cc(=O)n(C)c1=O
O=C(OCC(=O)N1CCOCC1)c1ccc2ccccc2c1
CN(C(=O)COc1ncnc2c1cnn2-c1ccccc1)C1CCCCC1
CCc1ccc(NC(=O)N2CCN(c3ccccc3)CC2)cc1
COc1cc(C(=O)NNC(=O)CN2C(=O)NC3(CCCC3)C2=O)cc(OC)c1OC
Nc1cc(N)nc(SCC(=O)Nc2cccc(S(=O)(=O)N3CCCCC3)c2)n1
O=C(CN1CCc2cc3c(cc2C1)OCCCO3)Nc1ccccc1
CCN(CC)C(CNC(=O)CSc1nnnn1-c1cccc(F)c1)c1ccco1 (configuration not stated)
COCCn1cnnc1SCC(=O)Nc1cccc(S(=O)(=O)N2CCCCC2)c1
CCOC(=O)c1c(CNCc2ccccc2F)c2sc(C)cc2n1C
Cc1cc(=O)oc2cc(NC(=O)C(C)Oc3ccccc3)ccc12 (configuration not stated)
CC1(C)NC(=O)N(CC(=O)N2CCN(S(=O)(=O)c3ccccc3F)CC2)C1=O
CC(C(=O)N(C)CC(=O)Nc1ccccc1C(F)(F)F)N1C(=O)c2ccccc2C1=O (configuration not stated)
COc1ccc(CCC(=O)N2CCN(S(=O)(=O)c3ccc(OC)cc3)CC2)cc1
O=C1C=C(c2cccc(Br)c2)C[C@@H](c2ccc(F)cc2)C1
CCc1c(C)nc2cc(C)[nH]n2c1=O
CCOC(=O)CSc1nnc(-c2ccc([N+](=O)[O-])cc2)o1
Cc1ccc(C(=O)OCC(=O)Nc2ccc(Cl)cn2)cc1S(=O)(=O)N1CCOCC1
Cc1ccc(NC(=O)Cc2nc(COC(=O)C(C)NS(=O)(=O)c3ccc(C)cc3)cs2)cc1 (configuration not stated)
CSc1ccccc1C(=O)OCC(=O)N1CCN(C(C)=O)CC1
O=C(Nc1ccncc1)c1c(F)cccc1F
NC(=O)NC(CC(=O)NNC(=O)c1ccccn1)c1ccc(Cl)cc1 (configuration not stated)
O=C(OCC(=O)N1CCCC1)c1ccc(Cl)nc1
CS(=O)(=O)Nc1ccccc1C(=O)OCC(=O)NC1CC1
Cc1nn(Cc2ccccc2)c(C)c1CNC(=O)c1ccc(F)c(S(=O)(=O)N2CCOCC2)c1
Cc1ccc(F)cc1NC(=O)c1ccc2c(c1)OCO2
CC(=O)Nc1cccc(-c2nc3ccccc3s2)c1C
O=[N+]([O-])c1cc(S(=O)(=O)NCCc2ccccn2)ccc1Cl
CC(=O)Nc1ccc(S(=O)(=O)Nc2cccc(NC(=O)C(C)(C)C)c2)cc1
CCc1ccc(NC(=O)Cn2nnc(C(=O)NCc3ccc4c(c3)OCO4)c2N)cc1
Cc1ccsc1C(=O)NC1CCCCC1C (configuration not stated)
Cc1ccc(C(=O)CN2C(=O)NC3(CCOc4ccccc43)C2=O)s1 (configuration not stated)
COCCNc1nnc(SCC(=O)NNC(=O)c2ccco2)s1
Cc1ccccc1NC(=O)Cc1nc(COC(=O)c2ccc(C(F)(F)F)cc2)cs1
COc1ccccc1C(=O)NCCC(=O)N(C)Cc1cccnc1
COc1cccc(-c2nnc(SCCOc3ccc4c(C)cc(=O)oc4c3)o2)c1
CCCCCN1CC(O)=C(c2nc(-c3ccc(Cl)cc3)cs2)C1=N
Cc1cccc(NC(=O)c2ccccc2NC(=O)C(C)(C)C)n1
CC(NC(=O)COC(=O)c1ccc2c(c1)OCO2)c1ccccc1 (configuration not stated)
O=C(CSc1nc2ccc([N+](=O)[O-])cc2[nH]1)c1ccc(Cl)cc1
COCCNC(=O)c1ccc2nc(Cc3ccc(OC)c(OC)c3)oc2c1
COC(=O)c1cc(NC(=O)C2C3C=CC(C3)C2C(=O)O)cc(C(=O)OC)c1 (configuration not stated)
COc1cccc(NC(=O)c2ccc(Cn3cc([N+](=O)[O-])cn3)o2)c1
CCOC(=O)c1ccc(N/C(=N/S(=O)(=O)c2ccccc2)c2ccccc2)cc1
Cc1ccc(NC(=O)C(C)Sc2nnc(C3CC3)n2C2CC2)cc1S(=O)(=O)N1CCOCC1 (configuration not stated)
Cc1cc(C(=O)Nc2ccc(C)c(S(=O)(=O)N3CCOCC3)c2)c2ccccc2n1
CN(CC(=O)Nc1ccc(F)c(F)c1F)C(=O)C1CC(=O)N(C2CCCC2)C1 (configuration not stated)
O=C(CCS(=O)(=O)Cc1ccccc1)Nc1ccc2c(c1)OCCO2
CC(=O)c1c(C)[nH]c(C(=O)OCC(=O)Nc2c(C)n(C)n(-c3ccccc3)c2=O)c1C
CCC(=O)Nc1ccc(C(=O)Nc2cc(C)on2)cc1
CC(C)N(C(=O)CSc1nnc(NC2CC2)s1)c1ccccc1
CN(CC(=O)Nc1ccc(F)cc1)CC(=O)N1CCCCC1
COc1ccc(-c2nc(SCC(=O)N3CCCC3)n[nH]2)cc1
CC(C)CCN1CCC(C)(NC(=O)c2ccccc2)C1=O (configuration not stated)
CCN(CC)S(=O)(=O)c1ccc(N2CCOCC2)c(NC(=O)C(C)Oc2ccc(F)cc2)c1 (configuration not stated)
O=C(CN1C(=O)CCS(=O)(=O)c2ccccc21)NCc1ccc(F)cc1
COc1ccccc1N1CC(C(=O)NCCN2C(=O)S/C(=C\c3cccnc3)C2=O)CC1=O (configuration not stated)
CSCC[C@H](NC(=O)OC(C)(C)C)C(=O)N/N=C/c1cc2ccc(C)cc2nc1Cl
Cc1cccc(-n2ncc(Cl)c(Cl)c2=O)c1
